# About 110 (5.5%) of roughly 2,000 compounds showed an effect of 50% or more. The full list was thinned out, with strong results kept by preference.
# Molecular target: Genome polyprotein (dengue virus type 2) (UniProt P29990)
# [1] = Thailand/16681/1984, Concentration 25.0 uM, Number of replicates 1.0
structure (smiles),measurement,setting,value
Cc1cc(CO)c2cccc(Cc3ccccc3NC(=O)Cc3nnc(C)[nH]3)c2n1,inhibition,"Thailand/16681/1984, Concentration 49.95 uM, Number of replicates 2.0, Standard deviation 1.0489246346930539 %",2.09%
same,inhibition,"Thailand/16681/1984, Concentration 99.9 uM, Number of replicates 2.0, Standard deviation 0.8121374020252716 %",10.7%
O=Cc1ccc(N2CCC(C(=O)NCc3ccc(-c4ccccn4)cc3)CC2)cc1,inhibition,[1],6.55%
CC(=O)N[C@@H](Cc1ccc(CN)cc1)C(=O)Nc1cccc2c(CO)cc(C)nc12,inhibition,"Thailand/16681/1984, Concentration 49.95 uM, Number of replicates 2.0, Standard deviation 0.08390662036506401 %",24.9%
same,inhibition,"Thailand/16681/1984, Concentration 99.9 uM, Number of replicates 2.0, Standard deviation 0.3339864632910001 %",96.3%
CC(=O)N[C@@H](Cc1ccc(O)cc1)C(=O)Nc1cccc2c(CO)cc(C)nc12,inhibition,"Thailand/16681/1984, Concentration 49.95 uM, Number of replicates 2.0, Standard deviation 2.4752459751189644 %",-9.17%
same,inhibition,"Thailand/16681/1984, Concentration 99.9 uM, Number of replicates 2.0, Standard deviation 3.123465853915667 %",-9.54%
CC(=O)N[C@@H](CCCCN)C(=O)Nc1ccccc1Cc1cccc2c(CO)cc(C)nc12,inhibition,"Thailand/16681/1984, Concentration 49.95 uM, Number of replicates 2.0, Standard deviation 0.842601818478522 %",-5.54%
same,inhibition,"Thailand/16681/1984, Concentration 99.9 uM, Number of replicates 2.0, Standard deviation 0.16339684106206548 %",1.8%
CC(=O)N[C@@H](CCCN)C(=O)Nc1ccccc1Cc1cccc2c(CO)cc(C)nc12,inhibition,"Thailand/16681/1984, Concentration 49.95 uM, Number of replicates 2.0, Standard deviation 1.2344771467866291 %",-4.07%
same,inhibition,"Thailand/16681/1984, Concentration 99.9 uM, Number of replicates 2.0, Standard deviation 0.6037374205287288 %",4.36%
CC(=O)N[C@@H](CCCN)C(=O)Nc1cccc2c(CO)cc(C)nc12,inhibition,"Thailand/16681/1984, Concentration 99.9 uM, Number of replicates 2.0, Standard deviation 2.7664513641226787 %",9.57%
CC(=O)N[C@@H](CCCCN)C(=O)Nc1cccc2c(CO)cc(C)nc12,inhibition,"Thailand/16681/1984, Concentration 49.95 uM, Number of replicates 2.0, Standard deviation 0.7189645441339965 %",35.5%
same,inhibition,"Thailand/16681/1984, Concentration 99.9 uM, Number of replicates 2.0, Standard deviation 0.1513618084697797 %",97.4%
Cn1cc(NC(=O)c2ccccc2C(F)(F)F)c(-c2ccc(F)nc2)n1,inhibition,"Thailand/16681/1984, Concentration 49.5 uM, Number of replicates 2.0, Standard deviation 3.6499634215033607 %",-3.01%
same,inhibition,"Thailand/16681/1984, Concentration 99.01 uM, Number of replicates 2.0, Standard deviation 1.5811035342397435 %",-2.37%
same,inhibition,"Thailand/16681/1984, Concentration 198.0 uM, Number of replicates 2.0, Standard deviation 0.8634737807980869 %",-2.26%
O=Cc1ccc(N2CCC(C(=O)Nc3c(Cl)cncc3Cl)CC2)cc1,inhibition,[1],12.4%
Cc1cc(CO)c2cccc(Cc3ccccc3C(=O)NCC(=O)O)c2n1,inhibition,"Thailand/16681/1984, Concentration 49.95 uM, Number of replicates 2.0, Standard deviation 0.8422599232434016 %",38.5%
same,inhibition,"Thailand/16681/1984, Concentration 99.9 uM, Number of replicates 2.0, Standard deviation 0.5627042603428867 %",64.9%
Cc1cc(CO)c2cccc(Cc3cccc(C(=O)NCC(=O)O)c3)c2n1,inhibition,"Thailand/16681/1984, Concentration 49.95 uM, Number of replicates 2.0, Standard deviation 0.8336363408632846 %",63.2%
same,inhibition,"Thailand/16681/1984, Concentration 99.9 uM, Number of replicates 2.0, Standard deviation 0.025873444538655716 %",79.2%
Cc1cc(CO)c2cccc(Cc3cccc(C(=O)NC[C@H](C)O)c3)c2n1,inhibition,"Thailand/16681/1984, Concentration 49.95 uM, Number of replicates 2.0, Standard deviation 1.3417230059830858 %",-6.96%
same,inhibition,"Thailand/16681/1984, Concentration 99.9 uM, Number of replicates 2.0, Standard deviation 0.8544771145149516 %",-2.86%
Cc1cc(CO)c2cccc(Cc3ccccc3C(=O)NCC(N)=O)c2n1,inhibition,"Thailand/16681/1984, Concentration 49.95 uM, Number of replicates 2.0, Standard deviation 0.5253345885233084 %",1.79%
same,inhibition,"Thailand/16681/1984, Concentration 99.9 uM, Number of replicates 2.0, Standard deviation 0.6122918820772879 %",9.88%
Cc1cc(CO)c2cccc(Cc3cccc(C(=O)NCC(N)=O)c3)c2n1,inhibition,"Thailand/16681/1984, Concentration 49.95 uM, Number of replicates 2.0, Standard deviation 0.5174294413229081 %",2.44%
same,inhibition,"Thailand/16681/1984, Concentration 99.9 uM, Number of replicates 2.0, Standard deviation 1.3216010889796208 %",17.6%
Cc1cc(CO)c2cccc(Cc3ccccc3C(=O)NC[C@H](C)O)c2n1,inhibition,"Thailand/16681/1984, Concentration 49.95 uM, Number of replicates 2.0, Standard deviation 0.37872955767016525 %",-3.03%
same,inhibition,"Thailand/16681/1984, Concentration 99.9 uM, Number of replicates 2.0, Standard deviation 0.20409716758521712 %",0.577%
O=Cc1ccc(N2CCC(C(=O)N3CCc4ccc([N+](=O)[O-])cc4C3)CC2)cc1,inhibition,[1],16.6%
O=Cc1ccc(N2CCC(C(=O)NCC3CCC(C(F)(F)F)CC3)CC2)cc1 (stereo unspecified),inhibition,[1],12.8%
Cc1cc(C)nc(CCNC(=O)C2CCN(c3ccc(C=O)cc3)CC2)n1,inhibition,[1],10.6%
C[C@@H](CNc1cc(Cl)cc(C(=O)NC(C)(C)CO)c1)c1ccc(F)cc1,inhibition,"Thailand/16681/1984, Concentration 49.5 uM, Number of replicates 2.0, Standard deviation 1.7964155145983758 %",-4.87%
same,inhibition,"Thailand/16681/1984, Concentration 99.01 uM, Number of replicates 2.0, Standard deviation 2.367041527999976 %",-8.66%
O=Cc1ccc(N2CCC(C(=O)NCc3ccc(Br)cn3)CC2)cc1,inhibition,[1],13.7%
Cc1cc(CO)c2cccc(NC(=O)[C@@H]3CCCC[C@H]3N)c2n1,inhibition,"Thailand/16681/1984, Concentration 49.95 uM, Number of replicates 2.0, Standard deviation 4.042326157041073 %",-9.54%
Cc1cc(CO)c2cccc(NC(=O)C3CC(N)C3)c2n1 (stereo unspecified),inhibition,"Thailand/16681/1984, Concentration 49.95 uM, Number of replicates 2.0, Standard deviation 0.3514210972334106 %",31.4%
same,inhibition,"Thailand/16681/1984, Concentration 99.9 uM, Number of replicates 2.0, Standard deviation 0.19619256829384746 %",78.8%
Cc1cc(CO)c2cccc(NC(=O)CNC3CC3)c2n1,inhibition,"Thailand/16681/1984, Concentration 49.95 uM, Number of replicates 2.0, Standard deviation 1.6119901778213759 %",15.9%
same,inhibition,"Thailand/16681/1984, Concentration 99.9 uM, Number of replicates 2.0, Standard deviation 1.4451149573517064 %",30.7%
Cc1cc(CO)c2cccc(NC(=O)[C@H]3CCNC3)c2n1,inhibition,"Thailand/16681/1984, Concentration 49.95 uM, Number of replicates 2.0, Standard deviation 1.8979597481282788 %",-0.539%
same,inhibition,"Thailand/16681/1984, Concentration 99.9 uM, Number of replicates 2.0, Standard deviation 1.976292784952565 %",2.99%
Cc1cc(CO)c2cccc(NC(=O)C3CCC(N)CC3)c2n1 (stereo unspecified),inhibition,"Thailand/16681/1984, Concentration 49.95 uM, Number of replicates 2.0, Standard deviation 0.3430335372049546 %",80.8%
same,inhibition,"Thailand/16681/1984, Concentration 99.9 uM, Number of replicates 2.0, Standard deviation 0.009052468710563864 %",98.8%
Cc1cc(CO)c2cccc(NC(=O)C3CNC3)c2n1,inhibition,"Thailand/16681/1984, Concentration 99.9 uM, Number of replicates 2.0, Standard deviation 1.2849235527062883 %",-8.19%
Cc1cc(CO)c2cccc(NC(=O)C3CCC(CN)CC3)c2n1 (stereo unspecified),inhibition,"Thailand/16681/1984, Concentration 49.95 uM, Number of replicates 2.0, Standard deviation 1.7984525560806044 %",96%
same,inhibition,"Thailand/16681/1984, Concentration 99.9 uM, Number of replicates 2.0, Standard deviation 0.012834221133749364 %",98.2%
Cc1cc(CO)c2cccc(NC(=O)C3CCN(C)CC3)c2n1,inhibition,"Thailand/16681/1984, Concentration 99.9 uM, Number of replicates 2.0, Standard deviation 2.5723142976307076 %",0.725%
Cc1cc(CO)c2cccc(NC(=O)[C@@H]3CCCC[C@H]3C(=O)O)c2n1,inhibition,"Thailand/16681/1984, Concentration 49.95 uM, Number of replicates 2.0, Standard deviation 1.6403651221128503 %",4.53%
same,inhibition,"Thailand/16681/1984, Concentration 99.9 uM, Number of replicates 2.0, Standard deviation 0.7343808497949172 %",11.1%
